Data taken from PubChem BioAssay (Tox21).
Inconclusive results are not listed. Activity calls are given as the source filed them. Unless noted, calls come from the whole dose curve.

Columns and labels:
[1] = Nuclear factor erythroid 2-related factor 2/antioxidant responsive element (Nrf2/ARE) small molecule agonists: qHTS cell viability counter screen in human keratinocytes (AID 1919968; active = well fitted curve in the direction sought with a large enough effect in the repeat runs; an effect the other way counts as inactive or inconclusive; note: nearly all actives have a fitted effect of over 55% in size)
Summary of the method: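 Seed 1,500 KeratinoSens cells per well, then incubate 5 h at 37 C/5% CO2. Add compounds in DMSO and incubate 23 h. Add CellTiter-Fluor, wait 1 h and read fluorescence.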

[2] = Nuclear factor erythroid 2-related factor 2/antioxidant responsive element (Nrf2/ARE) small molecule agonists: luciferase reporter gene qHTS assay in human keratinocytes (AID 1919969); note: nearly all actives have a fitted effect of over 35% in size
[3] = target: Gonadotropin-releasing hormone receptor (Homo sapiens) (UniProt P30968); experiment: Human gonadotropin-releasing hormone receptor (GnRHR) small molecule agonists, calcium flux assay in GnRHR-HEK293 cells (AID 1920063); note: nearly all actives have a fitted effect of over 35% in size
Sequence of Gonadotropin-releasing hormone receptor (Homo sapiens) (P30968 whole entry, looked up): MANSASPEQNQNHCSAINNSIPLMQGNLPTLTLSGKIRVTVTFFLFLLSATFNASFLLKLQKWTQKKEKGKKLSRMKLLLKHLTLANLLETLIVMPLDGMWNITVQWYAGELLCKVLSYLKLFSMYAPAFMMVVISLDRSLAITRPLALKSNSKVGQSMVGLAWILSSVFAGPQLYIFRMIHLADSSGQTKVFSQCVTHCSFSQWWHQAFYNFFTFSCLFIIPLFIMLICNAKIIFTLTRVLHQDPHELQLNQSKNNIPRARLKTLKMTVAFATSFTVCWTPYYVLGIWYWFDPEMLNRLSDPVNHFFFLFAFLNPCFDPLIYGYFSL
Summary of the method: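 Cells: HEK293 stably expressing human GnRHR. Steps: overnight (18 h) culture, 1 h calcium dye loading at 37 C, compound addition, kinetic fluorescence read at 480/540 nm. Each compound tested at 15 concentrations in triplicate.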

[4] = target: KiSS-1 receptor (Homo sapiens) (UniProt Q969F8); experiment: Human kisspeptin (KISS1R) small molecule agonists, calcium flux assay in KISS1R-HEK293 cells (AID 1920064; active = well fitted curve in the direction sought with a large enough effect in the repeat runs; an effect the other way counts as inactive or inconclusive)
Sequence of KiSS-1 receptor (Homo sapiens) (Q969F8 whole entry, looked up): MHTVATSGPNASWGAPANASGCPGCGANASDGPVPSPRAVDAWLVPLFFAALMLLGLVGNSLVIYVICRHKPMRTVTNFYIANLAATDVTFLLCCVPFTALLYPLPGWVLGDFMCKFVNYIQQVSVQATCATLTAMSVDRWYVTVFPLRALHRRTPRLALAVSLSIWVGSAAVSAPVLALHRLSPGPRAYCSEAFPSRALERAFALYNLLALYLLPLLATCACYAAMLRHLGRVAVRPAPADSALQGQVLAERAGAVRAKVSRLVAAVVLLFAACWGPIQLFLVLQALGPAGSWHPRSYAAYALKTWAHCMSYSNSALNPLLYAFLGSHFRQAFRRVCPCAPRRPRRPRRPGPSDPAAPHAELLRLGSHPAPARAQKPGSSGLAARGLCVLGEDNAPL
Summary of the method: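 Cells plated and incubated 18 h; dye added, 1 h at 37 C; compounds in DMSO pinned in; signal read at 480/540 nm every second for 3 min. Each compound tested at 15 concentrations in triplicate.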

[5] = G protein-coupled receptor (GPCR) small molecule agonists, calcium flux assay: HEK293 wild type cell line counter screen (AID 1920065)
Summary of the method: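 Counter-screen of the Tox21 10K library for non-specific calcium release: dye-loaded cells received compounds in DMSO and were monitored by kinetic fluorescence (480/540 nm, 3 min). Fifteen concentrations, run in triplicate.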

[6] = p53 small molecule agonists, cell-based qHTS assay with human liver microsomes (AID 1963577);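 note: p53 response element beta-lactamase reporter cells with liver microsomes plus NADPH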
Summary of the method: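 In this qHTS, p53 response-element beta-lactamase cells receive test compound together with a microsome/NADPH activating system (0.5 mg/mL final each) and are incubated 16 h at 37 C before LiveBLAzer fluorescence detection.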

[7] = p53 small molecule agonists, cell-based qHTS assay with rat liver microsomes (AID 1963578)
Summary of the method: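 Agonist mode in p53RE-bla reporter cells, with compounds co-incubated 16 h at 37 C alongside 0.5 mg/mL rat liver microsomes and 0.5 mg/mL NADPH (final), followed by a 2 h LiveBLAzer detection step.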

[8] = p53 small molecule agonists, cell-based qHTS assay with human liver microsomes: qHTS cell viability counter screen (AID 1963579); note: nearly all actives have a fitted effect of over 45% in size
Summary of the method: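 Metabolically activated exposure: compounds, human liver microsomes and NADPH (0.5 mg/mL final apiece) were added to p53RE-bla cells seeded 5 h earlier, left 16 h at 37 C, and then assessed for viability by CellTiter-Glo luminescence.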

[9] = p53 small molecule agonists, cell-based qHTS assay: qHTS cell viability counter screen (AID 1963581); note: nearly all actives have a fitted effect of over 45% in size
Summary of the method: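 Cells: HCT-116 with p53 response element-driven beta-lactamase. Treatment: 16 h, 37 C, compounds in DMSO. Read: CellTiter-Glo luminescence after 30 min RT.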

[10] = p53 small molecule agonists, cell-based qHTS assay (AID 1963582; active = well fitted activation curve with a large enough effect in the signal ratio in the repeat runs, not every such curve was filed as active; the % refers to the signal ratio)
Summary of the method: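 Quantitative HTS in p53RE-bla cells: after a 5 h settling period, compounds delivered in DMSO were left on cells for 16 h at 37 C, and reporter induction was measured as fluorescence following 2 h substrate loading.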

[11] = target: 5-hydroxytryptamine receptor 2A (Homo sapiens) (UniProt P28223); experiment: 5-hydroxytryptamine receptor 2A (HTR2A) small molecule antagonists, cell-based qHTS assay (AID 1963586); note: nearly all actives have a fitted effect of over 45% in size
Sequence of 5-hydroxytryptamine receptor 2A (Homo sapiens) (P28223 whole entry, looked up): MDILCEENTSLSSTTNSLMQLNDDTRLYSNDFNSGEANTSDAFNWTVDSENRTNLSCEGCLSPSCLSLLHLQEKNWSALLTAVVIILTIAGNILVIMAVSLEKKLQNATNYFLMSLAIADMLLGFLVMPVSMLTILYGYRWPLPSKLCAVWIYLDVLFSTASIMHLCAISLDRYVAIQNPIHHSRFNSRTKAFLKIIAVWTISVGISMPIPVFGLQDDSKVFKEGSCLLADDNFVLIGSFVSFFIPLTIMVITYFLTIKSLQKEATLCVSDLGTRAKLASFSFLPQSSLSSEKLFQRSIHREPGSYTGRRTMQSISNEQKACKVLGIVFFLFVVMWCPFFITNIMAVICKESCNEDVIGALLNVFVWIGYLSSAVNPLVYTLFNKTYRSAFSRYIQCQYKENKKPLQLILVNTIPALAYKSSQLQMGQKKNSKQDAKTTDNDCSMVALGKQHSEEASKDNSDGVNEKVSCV
Summary of the method: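 Antagonist-mode intracellular calcium assay: DOI (4 nM) added after 5 min compound pre-incubation at room temperature to dye-loaded HTR2A-CHO cells. Fluorescence followed for 3 min, sampled every second.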

[12] = target: 5-hydroxytryptamine receptor 2A (Homo sapiens) (UniProt P28223); experiment: 5-hydroxytryptamine receptor 2A (HTR2A) small molecule agonists, cell-based qHTS assay (AID 1963587); note: nearly all actives have a fitted effect of over 30% in size
Summary of the method: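 CHO cells stably expressing human HTR2A, plated 18 h, loaded with calcium dye 1 h at 37 C. Agonist mode: compounds added and intracellular calcium fluorescence recorded kinetically for 2 min at 1 sec intervals.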

[13] = target: Muscarinic acetylcholine receptor M1 (Homo sapiens) (UniProt P11229); experiment: Cholinergic receptor muscarinic 1 (CHRM1) small molecule antagonists, cell-based qHTS assay (AID 1963588); note: nearly all actives have a fitted effect of over 40% in size
Sequence of Muscarinic acetylcholine receptor M1 (Homo sapiens) (P11229 whole entry, looked up): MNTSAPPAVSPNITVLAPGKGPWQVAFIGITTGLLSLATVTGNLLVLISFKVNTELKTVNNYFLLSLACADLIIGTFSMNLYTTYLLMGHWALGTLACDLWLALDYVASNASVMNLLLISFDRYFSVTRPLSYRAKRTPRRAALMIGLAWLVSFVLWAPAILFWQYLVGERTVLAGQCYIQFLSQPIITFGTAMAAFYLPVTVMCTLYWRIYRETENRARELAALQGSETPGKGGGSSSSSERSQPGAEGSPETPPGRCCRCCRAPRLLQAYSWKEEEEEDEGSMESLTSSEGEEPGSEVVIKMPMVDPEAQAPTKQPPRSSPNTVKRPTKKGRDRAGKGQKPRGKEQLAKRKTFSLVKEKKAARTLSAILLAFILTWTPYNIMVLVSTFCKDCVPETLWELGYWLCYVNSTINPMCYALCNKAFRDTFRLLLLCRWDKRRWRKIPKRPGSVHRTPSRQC
Summary of the method: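 CHRM1-CHO calcium-flux assay, antagonist mode. Cells were seeded 18 h, dye-loaded 1 h at 37 C and given compound for 5 min at RT, then acetylcholine was added at 50nM. FDSS fluorescence was read 3 min; 15 concentrations, three runs.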

[14] = target: Muscarinic acetylcholine receptor M1 (Homo sapiens) (UniProt P11229); experiment: Cholinergic receptor muscarinic 1 (CHRM1) small molecule agonists, cell-based qHTS assay (AID 1963589); note: nearly all actives have a fitted effect of over 35% in size
Summary of the method: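 Agonist-mode qHTS in CHO cells stably carrying human muscarinic M1. Intracellular calcium is tracked by fluorescence every second after compound transfer; each compound runs at 15 concentrations in three independent runs.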

[15] = cAMP Responsive Elements (CRE) small molecule antagonists, cell-based qHTS assay (AID 1963591; active = well fitted inhibition curve with a large enough effect in the signal ratio in the repeat runs, not every such curve was filed as active; the % refers to the signal ratio)
Summary of the method: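 Antagonist mode: test compounds are co-incubated with the adenylyl cyclase activator NKH477 (0.25 uM final) on CRE-bla HEK293T cells for 3 h at 37 °C, followed by LiveBLAzer substrate loading.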

[16] = target: Beta-2 adrenergic receptor (Homo sapiens) (UniProt P07550); experiment: Adrenergic beta2 receptor (ADRB2) small molecule antagonists, cell-based qHTS assay (AID 1963592); note: series mostly up to about 92 µM; nearly all actives have a fitted effect of over 50% in size
Sequence of Beta-2 adrenergic receptor (Homo sapiens) (P07550 whole entry, looked up): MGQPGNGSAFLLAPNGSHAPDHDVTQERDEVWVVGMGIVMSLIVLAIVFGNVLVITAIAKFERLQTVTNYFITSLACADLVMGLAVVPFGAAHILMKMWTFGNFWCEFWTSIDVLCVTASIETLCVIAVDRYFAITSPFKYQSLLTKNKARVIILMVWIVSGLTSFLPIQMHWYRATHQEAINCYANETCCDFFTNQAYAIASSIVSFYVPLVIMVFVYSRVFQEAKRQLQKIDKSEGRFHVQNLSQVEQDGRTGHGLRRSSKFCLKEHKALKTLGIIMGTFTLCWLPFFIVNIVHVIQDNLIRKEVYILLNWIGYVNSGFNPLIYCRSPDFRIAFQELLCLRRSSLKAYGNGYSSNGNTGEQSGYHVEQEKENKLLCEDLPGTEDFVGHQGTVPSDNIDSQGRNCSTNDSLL
Summary of the method: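 Cells (CHO, stable ADRB2 overexpression) incubated 18-20hr at 37C; compounds added from DMSO; agonist mix (1nM isoproterenol, 100uM IBMX, 25uM Ro-20-1724) added; 0.5hr RT; d2-cAMP and anti-cAMP-cryptate added; 1hr RT; 665/615 nm read.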

[17] = target: D(2) dopamine receptor (Homo sapiens) (UniProt P14416); experiment: Dopamine D2 receptor (DRD2) small molecule agonists, cell-based qHTS assay (AID 1963594); note: nearly all actives have a fitted effect of over 35% in size
Sequence of D(2) dopamine receptor (Homo sapiens) (P14416 whole entry, looked up): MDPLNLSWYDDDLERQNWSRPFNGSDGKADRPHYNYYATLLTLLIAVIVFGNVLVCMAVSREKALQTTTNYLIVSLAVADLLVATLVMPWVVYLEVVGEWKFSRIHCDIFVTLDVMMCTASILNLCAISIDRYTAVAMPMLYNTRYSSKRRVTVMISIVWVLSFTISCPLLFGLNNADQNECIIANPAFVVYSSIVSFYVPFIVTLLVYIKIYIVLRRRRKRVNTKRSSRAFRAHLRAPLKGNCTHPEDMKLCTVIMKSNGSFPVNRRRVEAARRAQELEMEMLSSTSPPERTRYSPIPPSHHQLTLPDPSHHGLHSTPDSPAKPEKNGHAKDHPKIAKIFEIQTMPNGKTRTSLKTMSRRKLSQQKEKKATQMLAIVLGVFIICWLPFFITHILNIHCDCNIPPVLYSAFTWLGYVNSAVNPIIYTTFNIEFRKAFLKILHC
Summary of the method: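 HEK293 cells stably expressing human DRD2, pre-treated with PDE inhibitor Ro20-1724 (0.1 mM final) and compound 10 min at room temperature, then stimulated with NKH477 (200nM […]) for 30 min. cAMP read by HTRF (665/620 nm).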

[18] = target: D(2) dopamine receptor (Homo sapiens) (UniProt P14416); experiment: Dopamine D2 receptor (DRD2) small molecule antagonists, cell-based qHTS assay (AID 1963595; active = well fitted inhibition curve with a large enough effect in the signal ratio in the repeat runs, with a control signal flat; the % refers to the signal ratio)
Summary of the method: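 HTRF cAMP read-out at 665 and 620 nm emission (340 nm excitation). Antagonist mode: compounds were tested against 12 nM quinpirole in DRD2-HEK293 cells, with 200 nM NKH477 raising cAMP and 0.1 mM Ro20-1724 blocking its breakdown.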

[19] = cAMP Responsive Elements (CRE) small molecule agonists, cell-based qHTS assay (AID 1963590)
Summary of the method: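 Agonist mode qHTS in CRE-bla HEK 293T cells: compounds dosed from DMSO for 3 h at 37 C/5% CO2, followed by LiveBLAzer B/G FRET substrate for 2 h at room temperature.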

[20] = target: Beta-2 adrenergic receptor (Homo sapiens) (UniProt P07550); experiment: Adrenergic beta2 receptor (ADRB2) small molecule agonists, cell-based qHTS assay (AID 1963593);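 note: CHO cells stably overexpressing human ADRB2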
Summary of the method: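 CHO cells stably over-expressing ADRB2 were plated overnight at 37C, then dosed with compounds plus a stimulation mix containing 100uM IBMX and 25uM Ro-20-1724 for 0.5hr at room temperature. cAMP was measured by HTRF competition, 1hr.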

Measured: Potency

C[C@@H](O)[C@H]1C(=O)N2C(C(=O)O)=C([C@H]3CCCO3)S[C@H]12
not listed: [19] | [20]
inactive: all other assays above

CC(=O)S[C@H](C(=O)N[C@H]1Cc2ccccc2[C@H]2CCC[C@@H](C(=O)O)N2C1=O)C(C)C
not listed: [12]
inactive: all other assays above

Cc1cc(C)cc(OCC2CNC(=O)O2)c1 (stereo not drawn)
not listed: [9]
inactive: all other assays above

C=CC(C)(O)CC/C=C(\C)CCC=C(C)C (stereo not drawn)
not listed: [12] | [15]
inactive: all other assays above

NCCCN1CCN(CCCN)CC1
not listed: [14] | [18] | [20]
inactive: all other assays above

O=C(O)c1ccccc1[N+](=O)[O-]
not listed: [20]
inactive: all other assays above

CC1(C)Oc2ccc(C#N)cc2[C@@H](N2CCCC2=O)[C@@H]1O
not listed: [13] | [19]
inactive: all other assays above
